Test results taken from PubChem BioAssay AID1159580 (chemical genetic matrix, 2015).
“And” between values parts separate entries of the source, which are not always exact repeats. Equal entries are not always repeated. In all, about 5,500 compounds went through this assay and about 2,000 (36%) were called active. Not shown: some 18% with an inconclusive outcome. No stated cut-off is given here; in the data, active means normalized growth mostly below about 0.91 (no sharp cut-off); inconclusive means no clear call, values can overlap the other calls; inactive means mostly above about 0.92. This is one part of the list.

Test: chemical genetic growth profiling, strain panel (AID 1159580);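 further: tested at 20 µM; growth read once vehicle control cultures reached saturation at 30 °C; 1 = growth at the plate median or of vehicle wells; lower values mean less growth of the strain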
Conditions: S. cerevisiae deletion strains, growth OD

Measured: normalized growth

CN1CC(=O)N=C1N
inactive: locus YAL013W, strain DEP1, active compounds read low 1.01 | locus YAL021C, strain ccr4, active compounds read low 1.01 | locus YAL026C, strain drs2, active compounds read low 1.03 | locus YAL030W, strain snc1, active compounds read low 1.02 | locus YBL061C, strain skt5, active compounds read low 1.03 | locus YBR009C, strain hhf1, active compounds read low 1.05 | locus YBR021W, strain FUR4, active compounds read low 1 | locus YBR023C, strain chs3, active compounds read low 1.03 | locus YBR171W, strain sec66, active compounds read low 1.03 | locus YBR229C, strain ROT2, active compounds read low 1 | locus YBR231C, strain swc5, active compounds read low 1.03 | locus YBR279W, strain paf1, active compounds read low 1.03 | locus YCL011C, strain gbp2, active compounds read low 1.03 | locus YCL016C, strain dcc1, active compounds read low 1.02 | locus YCL029C, strain bik1, active compounds read low 0.986 | locus YCL061C, strain MRC1, active compounds read low 1.01 | locus YCL069W, strain vba3, active compounds read low 1.02 | locus YCR088W, strain abp1, active compounds read low 1.01 | locus YDL005C, strain med2, active compounds read low 1.02 | locus YDL035C, strain GPR1, active compounds read low 1.01 | locus YDL040C, strain nat1, active compounds read low 1.01 | locus YDL074C, strain BRE1, active compounds read low 1.03 | locus YDL101C, strain DUN1, active compounds read low 1.02 | locus YDL134C, strain PPH21, active compounds read low 1 | locus YDL185W, strain tfp1, active compounds read low 0.992 | locus YDL192W, strain arf1, active compounds read low 1 | locus YDR001C, strain nth1, active compounds read low 1.01 | locus YDR069C, strain doa4, active compounds read low 1.04 | locus YDR101C, strain arx1, active compounds read low 0.991 | locus YDR137W, strain rgp1, active compounds read low 1.1 | locus YDR159W, strain sac3, active compounds read low 1.05 | locus YDR162C, strain NBP2, active compounds read low 1.02 | locus YDR195W, strain ref2 0.969 | locus YDR297W, strain sur2, active compounds read low 1.02 | locus YDR318W, strain mcm21, active compounds read low 0.997 | locus YDR334W, strain swr1, active compounds read low 1.02 | locus YDR335W, strain msn5, active compounds read low 1.03 | locus YDR388W, active compounds read low 0.997 | locus YDR392W, strain spt3, active compounds read low 1.02 | locus YDR502C, strain sam2, active compounds read low 0.995 | locus YEL003W, strain gim4, active compounds read low 1.04 | locus YEL037C, strain rad23, active compounds read low 1.01 | locus YEL061C, strain CIN8 (second series), active compounds read low 1.02 | locus YEL061C, strain CIN8, active compounds read low 1.01 | locus YER015W, strain faa2, active compounds read low 1.02 | locus YER016W, strain bim1, active compounds read low 1.02 | locus YER110C, active compounds read low 0.992 | locus YER111C, strain swi4, active compounds read low 1.04 | locus YER155C, strain BEM2 (second series), active compounds read low 1.06 | locus YER155C, strain BEM2, active compounds read low 1.01 | locus YER167W, strain BCK2, active compounds read low 1.01 | locus YFR010W, strain ubp6, active compounds read low 1.03 | locus YGL078C, strain dbp3, active compounds read low 0.995 | locus YGL086W, strain mad1, active compounds read low 0.998 | locus YGL167C, strain pmr1, active compounds read low 1.03 | locus YGL173C, strain kem1, active compounds read low 1.03 | locus YGL227W, strain vid30, active compounds read low 1.02 | locus YGL240W, strain doc1, active compounds read low 1.05 | locus YGL248W, strain PDE1, active compounds read low 1.01 | locus YGL253W, strain hxk2, active compounds read low 1.02 | locus YGR078C, strain PAC10, active compounds read low 1.01 | locus YGR135W, strain pre9, active compounds read low 1 | locus YGR229C, strain SMI1, active compounds read low 1.02 | locus YGR252W, strain gcn5, active compounds read low 0.965 | locus YHR013C, strain ard1, active compounds read low 1.06 | locus YHR027C, strain rpn1, active compounds read low 1.02 | locus YHR030C, strain SLT2, active compounds read low 1.01 and 0.962 | locus YHR079C, strain IRE1 (second series), active compounds read low 0.994 | locus YHR079C, strain IRE1, active compounds read low 0.966 | locus YHR094C, strain hxt1, active compounds read low 0.994 | locus YHR129C, strain ARP1, active compounds read low 1.01 | locus YHR142W, strain chs7, active compounds read low 0.996 | locus YHR200W, strain rpn10, active compounds read low 0.997 | locus YIL066C, strain RNR3, active compounds read low 1.02 | locus YIL073C, strain SPO22, active compounds read low 1.03 | locus YIL125W, strain kgd1, active compounds read low 0.988 | locus YIR030C, strain dcg1, active compounds read low 0.998 | locus YJL092W, strain hpr5, active compounds read low 1.01 | locus YJL095W, strain BCK1 (second series), active compounds read low 1.03 | locus YJL095W, strain BCK1, active compounds read low 1.03 and 0.956 | locus YJL115W, strain asf1, active compounds read low 1.02 | locus YJL129C, strain trk1, active compounds read low 1.04 | locus YJL134W, strain LCB3, active compounds read low 1.01 | locus YJL154C, strain vps35, active compounds read low 1.02 | locus YJL164C, strain tpk1, active compounds read low 1.05 | locus YJL166W, strain qcr8, active compounds read low 1.03 | locus YJL168C, strain set2, active compounds read low 1 | locus YJL187C, strain SWE1 (second series), active compounds read low 1.02 | locus YJL187C, strain SWE1, active compounds read low 1.03
